# Experimental data published in PubChem BioAssay (EPA / NIEHS).
# Results filed as inconclusive are left out. Calls of active or inactive are those of the source. Rule for the calls, unless noted: active = hit-call score of the fitted dose curve at least 0.9, where 1 is the maximum; inactive = score below 0.9.
# Key:
# [1] = biological target: Paired box protein Pax-6 (Homo sapiens) (UniProt P26367); assay: ATG_Pax6_CIS: Attagene CIS-FACTORIAL HepG2 Assay for human Paired Box 6 (PAX6) (AID 2282956); conditions: HepG2 CIS-FACTORIAL PAX6 reporter transcription, RNA readout; actives raise or lower the signal
# How it was run: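 Multiplexed cis-reporter HepG2 system; 24 h treatment; reporter mRNA read by RT-PCR/CE fluorescence; bidirectional fit vs DMSO.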
# [2] = ATG_PXRE_CIS: Attagene CIS-FACTORIAL HepG2 Assay for human Pregnane X Receptor Element (PXRE) (AID 2282957); conditions: HepG2 Attagene CIS-FACTORIAL PXRE reporter, mRNA; actives raise or lower the signal
# How it was run: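 HepG2 cells transiently transfected with cis-element-driven multiplexed reporter units; after 24 h chemical exposure, reporter mRNA measured by RT-PCR, 6-FAM labelling, HpaI digestion and capillary electrophoresis. Bidirectional fitting relative to DMSO.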
# [3] = ATG_RORE_CIS: Attagene CIS-FACTORIAL HepG2 Assay for human RAR-related Orphan Receptor Element (RORE) (AID 2282959); conditions: HepG2 Attagene cis-factorial RORE reporter, mRNA; actives raise or lower the signal
# How it was run: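 Measured here: transcript induction of a cis-regulated reporter in HepG2 cells transiently transfected via FuGene 6. After 24 h, RNA was processed by RT-PCR and fluorescent capillary electrophoresis; DMSO defined baseline activity.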
# [4] = ATG_Sox_CIS: Attagene CIS-FACTORIAL HepG2 Assay for human SRY-box transcription factor (SOX) (AID 2282960); conditions: HepG2 Attagene cis-factorial SOX reporter, mRNA; actives raise or lower the signal
# How it was run: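 Using transiently transfected HepG2 cells, reporter transcription driven by cis elements was assessed 24 h after dosing. Signal was fluorescence of capillary-separated RT-PCR products, with DMSO defining baseline activity.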
# [5] = biological target: Transcription factor Sp1 (Homo sapiens) (UniProt P08047); assay: ATG_Sp1_CIS: Attagene CIS-FACTORIAL HepG2 Assay for human Specificity Protein 1 (Sp1) (AID 2282961); conditions: HepG2 Sp1 cis-reporter transcription, actives raise or lower the signal
# How it was run: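 After transient transfection of HepG2 cells with cis-promoter reporter units and 24 h chemical treatment, reporter transcripts were quantified by RT-PCR and capillary electrophoresis fluorescence. Gain- and loss-of-signal fitted against DMSO.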
# [6] = ATG_SREBP_CIS: Attagene CIS-FACTORIAL HepG2 Assay for human Sterol Regulatory Element Binding (SREBP) (AID 2282962); conditions: HepG2 Attagene cis-factorial SREBP reporter, mRNA; actives raise or lower the signal
# How it was run: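 mRNA induction of transfected cis-promoter reporters in HepG2 cells, 24 h post-dose. Detection: RT-PCR with 6-FAM-labelled products, HpaI digest, capillary electrophoresis. DMSO served as negative control and baseline.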
# [7] = biological target: Signal transducer and activator of transcription 3 (Homo sapiens) (UniProt P40763); assay: ATG_STAT3_CIS: Attagene CIS-FACTORIAL HepG2 Assay for human Signal Transducer and Activator of Transcription 3 (STAT3) (AID 2282963); conditions: HepG2, Attagene cis-factorial STAT3 reporter transcription; actives raise or lower the signal
# How it was run: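 After a 24 h compound incubation, total RNA from MRTU-transfected HepG2 cells was converted to cDNA and reporter sequences PCR-amplified, labelled and profiled by capillary electrophoresis. Gain and loss of signal were referenced to DMSO.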
# [8] = ATG_TCF_b_cat_CIS: Attagene CIS-FACTORIAL HepG2 Assay for human T-Cell-Factor with beta-catenin (TCF/b-cat) (AID 2282965); conditions: HepG2 TCF/beta-catenin cis-reporter transcription, actives raise or lower the signal
# How it was run: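 Endogenous transcription factor activity is captured through cis-promoter reporter constructs transiently introduced into human HepG2 liver cells. Induced reporter mRNA is measured after 24 h and fitted bidirectionally relative to DMSO.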
# [9] = ATG_TAL_CIS: Attagene CIS-FACTORIAL HepG2 Assay for human TAL Basal Promoter (AID 2282966); conditions: HepG2 Attagene cis-factorial TAL promoter reporter; actives raise or lower the signal;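 note: background control endpoint measuring basal TAL promoter reporter mRNA not a specific factor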
# How it was run: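 HepG2 cells transiently transfected with multiplexed cis-promoter reporter units, dosed 24 h. Reporter mRNA quantified by RT-PCR, 6-FAM labelling, HpaI digestion and capillary electrophoresis; TAL basal promoter serves as background control, fitted bidirectionally versus DMSO.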
# [10] = biological target: Nuclear receptor subfamily 1 group I member 3 (Homo sapiens) (UniProt Q14994); assay: ATG_CAR_TRANS: Attagene TRANS-FACTORIAL HepG2 Assay for human Constitutive Androstane Receptor (CAR) (AID 2282969; active = hit-call score of the fitted dose curve at least 0.9, where 1 is the maximum;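 note: activators raise reporter mRNA above DMSO so AC50 marks induction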); conditions: HepG2 Attagene TRANS-FACTORIAL CAR reporter
# How it was run: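 Readout is reporter mRNA induction, quantified by fluorescent primer extension and capillary electrophoresis after RT-PCR. Cells were HepG2 transiently carrying chimeric NR-Gal4 constructs with GAL4-UAS reporters, treated for 24 h; activity scored upward from DMSO.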
# [11] = biological target: X-box-binding protein 1 (Homo sapiens) (UniProt P17861); assay: ATG_Xbp1_CIS: Attagene CIS-FACTORIAL HepG2 Assay for human X-box Binding Protein 1 (XBP1) (AID 2282972); conditions: HepG2 XBP1 cis-element reporter, Attagene multiplex; actives raise or lower the signal
# How it was run: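 Fluorescence-labelled cDNA fragments from reporter transcripts, separated by capillary electrophoresis, give the signal. Source: HepG2 cells transfected with promoter-driven reporter units, harvested 24 h post-dose. DMSO served as reference for bidirectional curve fitting.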
# [12] = ATG_GAL4_TRANS: Attagene TRANS-FACTORIAL HepG2 Assay for GAL4 (Internal Marker) (AID 2282976; active = hit-call score of the fitted dose curve at least 0.9, where 1 is the maximum); conditions: HepG2 Attagene TRANS GAL4 internal marker reporter
# How it was run: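 Background-control readout: GAL4-UAS reporter transcript in transiently transfected HepG2 cells after 24 h compound exposure. Measured by RT-PCR, 6-FAM primer extension, HpaI digest and capillary electrophoresis; gain-of-signal fit versus DMSO.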
# [13] = ATG_TA_CIS: Attagene CIS-FACTORIAL HepG2 Assay for human TA Basal Promoter (AID 2282964); conditions: HepG2 Attagene CIS-factorial TA basal promoter reporter; actives raise or lower the signal
# How it was run: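 Background-control readout: TA basal promoter reporter mRNA, fitted in both directions relative to DMSO. Measured by RT-PCR and capillary electrophoresis 24 hours after treating HepG2 human liver cells transiently carrying multiplexed cis-regulated reporter constructs.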
# [14] = ATG_TGFb_CIS: Attagene CIS-FACTORIAL HepG2 Assay for human Transforming Growth Factor (TGF) (AID 2282967); conditions: HepG2 Attagene CIS TGFb reporter, mRNA transcription; actives raise or lower the signal
# How it was run: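 Endogenous TGFB1-linked transcription factor activity read as reporter mRNA via RT-PCR and capillary electrophoresis, 24 h after dosing transiently transfected HepG2 cells. Gain or loss of signal fitted relative to DMSO.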
# [15] = biological target: Estrogen receptor (Homo sapiens) (UniProt P03372); assay: ATG_ERa_TRANS: Attagene TRANS-FACTORIAL HepG2 Assay for human Estrogen Receptor alpha (ERa) (AID 2282970; active = hit-call score of the fitted dose curve at least 0.9, where 1 is the maximum); conditions: HepG2 Attagene TRANS ERa GAL4 reporter, mRNA
# How it was run: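 HepG2 cells transiently transfected with multiplexed GAL4-UAS reporter units read out chimeric NR-Gal4 activity. After 24 h compound exposure, reporter mRNA was quantified by RT-PCR, 6-FAM labeling, HpaI digestion and capillary electrophoresis, relative to DMSO.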
# [16] = biological target: Steroid hormone receptor ERR1 (Homo sapiens) (UniProt P11474); assay: ATG_ERRa_TRANS: Attagene TRANS-FACTORIAL HepG2 Assay for human Estrogen-Related Receptor alpha (ERRa) (AID 2282971; active = hit-call score of the fitted dose curve at least 0.9, where 1 is the maximum); conditions: HepG2 Attagene TRANS reporter, ERRa transactivation
# How it was run: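 HepG2 cells transiently transfected with GAL4-UAS reporter units and chimeric NR-Gal4 constructs; after 24 hour compound incubation, reporter mRNA quantified by RT-PCR, fluorescent labelling and capillary electrophoresis, gain of signal versus DMSO.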
# [17] = ATG_M_19_TRANS: Attagene TRANS-FACTORIAL HepG2 Assay for M19 Transcription Factor (Internal Marker) (AID 2282974; active = hit-call score of the fitted dose curve at least 0.9, where 1 is the maximum); conditions: HepG2 Attagene TRANS-FACTORIAL M19 internal marker reporter
# How it was run: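 Gain-of-signal in reporter mRNA, relative to DMSO, was scored from capillary electrophoresis fluorescence. HepG2 cells carried transiently transfected multiple reporter transcription units and were incubated with test chemicals for 24 h.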
# [18] = biological target: Estrogen-related receptor gamma (Homo sapiens) (UniProt P62508); assay: ATG_ERRg_TRANS: Attagene TRANS-FACTORIAL HepG2 Assay for human Estrogen-Related Receptor gamma (ERRg) (AID 2282977; active = hit-call score of the fitted dose curve at least 0.9, where 1 is the maximum;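 note: hits increase reporter signal over DMSO so potencies reflect activators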); conditions: HepG2 Attagene TRANS reporter, ERRg transactivation
# How it was run: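 Transient HepG2 transfectants, 24 h compound exposure, GAL4-UAS reporter mRNA by RT-PCR/6-FAM labelling/capillary electrophoresis; positive direction vs DMSO.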
# [19] = ATG_VDRE_CIS: Attagene CIS-FACTORIAL HepG2 Assay for human Vitamin D Receptor Element (VDRE) (AID 2282968); conditions: HepG2 VDRE cis-reporter transcription, actives raise or lower the signal
# How it was run: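 In transiently transfected HepG2 liver cells, gain or loss of reporter mRNA after 24 h exposure is scored relative to DMSO, using fluorescence detection by capillary electrophoresis of RT-PCR products.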
# Chain of Paired box protein Pax-6 (Homo sapiens) (P26367 whole entry, looked up): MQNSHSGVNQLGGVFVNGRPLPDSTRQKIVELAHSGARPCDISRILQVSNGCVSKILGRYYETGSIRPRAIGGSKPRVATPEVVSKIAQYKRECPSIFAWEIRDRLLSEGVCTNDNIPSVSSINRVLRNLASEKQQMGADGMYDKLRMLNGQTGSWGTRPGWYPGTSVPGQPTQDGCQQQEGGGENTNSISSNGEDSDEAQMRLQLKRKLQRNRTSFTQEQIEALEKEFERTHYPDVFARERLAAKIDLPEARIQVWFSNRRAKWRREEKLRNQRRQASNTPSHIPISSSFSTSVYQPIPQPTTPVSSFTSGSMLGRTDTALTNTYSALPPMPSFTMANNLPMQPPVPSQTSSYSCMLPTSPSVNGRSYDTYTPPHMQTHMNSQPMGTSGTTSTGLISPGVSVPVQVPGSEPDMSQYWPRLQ
# Chain of Estrogen-related receptor gamma (Homo sapiens) (P62508 whole entry, looked up, the tested form may be a part): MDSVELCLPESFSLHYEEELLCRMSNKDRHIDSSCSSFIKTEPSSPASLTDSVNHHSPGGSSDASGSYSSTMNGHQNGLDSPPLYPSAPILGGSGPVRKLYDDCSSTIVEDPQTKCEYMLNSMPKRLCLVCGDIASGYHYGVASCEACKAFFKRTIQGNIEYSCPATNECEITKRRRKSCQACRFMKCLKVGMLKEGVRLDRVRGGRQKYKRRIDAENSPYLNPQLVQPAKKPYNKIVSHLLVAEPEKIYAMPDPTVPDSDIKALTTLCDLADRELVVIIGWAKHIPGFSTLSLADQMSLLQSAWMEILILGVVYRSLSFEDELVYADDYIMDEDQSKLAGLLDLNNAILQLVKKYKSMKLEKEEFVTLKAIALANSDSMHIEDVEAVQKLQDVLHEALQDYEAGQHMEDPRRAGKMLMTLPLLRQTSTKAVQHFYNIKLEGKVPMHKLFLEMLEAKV
# Chain of Steroid hormone receptor ERR1 (Homo sapiens) (P11474 whole entry, looked up, the tested form may be a part): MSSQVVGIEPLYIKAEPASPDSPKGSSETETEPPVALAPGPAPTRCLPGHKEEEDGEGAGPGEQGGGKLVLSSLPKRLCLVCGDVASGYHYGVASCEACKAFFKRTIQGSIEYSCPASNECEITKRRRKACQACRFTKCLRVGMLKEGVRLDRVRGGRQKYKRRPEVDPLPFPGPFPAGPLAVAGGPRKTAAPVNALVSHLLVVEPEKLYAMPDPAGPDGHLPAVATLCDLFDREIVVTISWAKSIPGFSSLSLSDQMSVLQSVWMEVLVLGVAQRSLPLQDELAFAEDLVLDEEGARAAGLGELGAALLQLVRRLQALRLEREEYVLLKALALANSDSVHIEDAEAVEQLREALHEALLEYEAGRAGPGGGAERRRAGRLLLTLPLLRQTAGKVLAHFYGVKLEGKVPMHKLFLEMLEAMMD
# Chain of Nuclear receptor subfamily 1 group I member 3 (Homo sapiens) (Q14994 whole entry, looked up, the tested form may be a part): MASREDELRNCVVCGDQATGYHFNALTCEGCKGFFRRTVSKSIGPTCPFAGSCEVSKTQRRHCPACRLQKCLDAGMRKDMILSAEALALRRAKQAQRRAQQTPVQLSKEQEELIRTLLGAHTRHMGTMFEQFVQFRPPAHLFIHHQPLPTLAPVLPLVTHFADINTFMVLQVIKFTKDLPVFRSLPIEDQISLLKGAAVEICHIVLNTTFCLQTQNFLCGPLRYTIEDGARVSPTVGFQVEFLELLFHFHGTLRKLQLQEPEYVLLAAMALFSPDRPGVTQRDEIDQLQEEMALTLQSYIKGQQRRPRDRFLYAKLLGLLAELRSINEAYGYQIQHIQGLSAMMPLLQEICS
# Chain of X-box-binding protein 1 (Homo sapiens) (P17861 whole entry, looked up, the tested form may be a part): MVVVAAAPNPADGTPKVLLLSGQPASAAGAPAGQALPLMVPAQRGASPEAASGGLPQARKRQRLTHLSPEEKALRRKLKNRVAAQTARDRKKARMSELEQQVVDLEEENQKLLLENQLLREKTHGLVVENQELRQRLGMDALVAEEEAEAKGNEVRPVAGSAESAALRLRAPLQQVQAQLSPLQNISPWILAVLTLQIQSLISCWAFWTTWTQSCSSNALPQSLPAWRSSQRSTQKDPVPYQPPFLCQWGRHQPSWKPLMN
# Chain of Transcription factor Sp1 (Homo sapiens) (P08047 whole entry, looked up): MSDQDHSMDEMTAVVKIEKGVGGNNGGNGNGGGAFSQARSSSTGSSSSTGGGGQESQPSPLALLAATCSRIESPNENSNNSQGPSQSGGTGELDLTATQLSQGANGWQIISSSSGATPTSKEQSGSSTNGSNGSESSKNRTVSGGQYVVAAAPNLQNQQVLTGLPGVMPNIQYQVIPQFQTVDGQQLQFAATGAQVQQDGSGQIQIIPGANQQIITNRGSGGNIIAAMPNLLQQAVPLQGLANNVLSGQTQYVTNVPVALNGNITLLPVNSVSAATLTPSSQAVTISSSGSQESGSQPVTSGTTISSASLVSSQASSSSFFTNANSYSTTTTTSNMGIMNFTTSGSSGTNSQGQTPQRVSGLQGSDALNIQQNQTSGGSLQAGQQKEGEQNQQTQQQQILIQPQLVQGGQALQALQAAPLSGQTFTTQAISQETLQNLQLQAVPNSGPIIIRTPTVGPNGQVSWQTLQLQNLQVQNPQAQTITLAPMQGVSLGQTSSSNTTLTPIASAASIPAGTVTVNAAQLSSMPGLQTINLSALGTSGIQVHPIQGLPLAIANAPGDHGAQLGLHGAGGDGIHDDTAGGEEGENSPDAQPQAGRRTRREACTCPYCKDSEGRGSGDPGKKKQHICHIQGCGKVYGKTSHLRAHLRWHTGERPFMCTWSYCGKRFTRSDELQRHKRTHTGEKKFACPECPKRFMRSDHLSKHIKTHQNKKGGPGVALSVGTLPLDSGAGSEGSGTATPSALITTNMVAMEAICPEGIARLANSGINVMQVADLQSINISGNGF
# Chain of Signal transducer and activator of transcription 3 (Homo sapiens) (P40763 whole entry, looked up): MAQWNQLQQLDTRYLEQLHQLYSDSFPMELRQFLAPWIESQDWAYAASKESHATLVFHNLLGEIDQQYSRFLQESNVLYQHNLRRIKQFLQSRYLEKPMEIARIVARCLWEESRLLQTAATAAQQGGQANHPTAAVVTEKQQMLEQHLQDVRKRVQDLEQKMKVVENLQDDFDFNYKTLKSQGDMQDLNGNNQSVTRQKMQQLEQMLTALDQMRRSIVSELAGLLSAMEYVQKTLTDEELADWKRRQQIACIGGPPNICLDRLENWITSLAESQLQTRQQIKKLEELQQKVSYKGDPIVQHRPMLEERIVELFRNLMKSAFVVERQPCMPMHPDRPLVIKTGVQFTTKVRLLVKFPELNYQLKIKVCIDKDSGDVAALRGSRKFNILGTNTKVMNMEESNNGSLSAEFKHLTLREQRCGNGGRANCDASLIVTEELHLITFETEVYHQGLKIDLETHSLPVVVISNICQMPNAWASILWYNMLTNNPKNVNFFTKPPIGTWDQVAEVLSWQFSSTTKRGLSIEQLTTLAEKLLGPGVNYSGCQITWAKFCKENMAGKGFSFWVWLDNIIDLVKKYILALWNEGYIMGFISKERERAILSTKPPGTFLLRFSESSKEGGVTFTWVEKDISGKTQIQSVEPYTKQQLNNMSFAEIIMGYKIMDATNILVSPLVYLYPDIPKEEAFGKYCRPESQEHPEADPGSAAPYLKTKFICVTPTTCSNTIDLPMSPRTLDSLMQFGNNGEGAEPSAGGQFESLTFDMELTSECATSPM
# Chain of Estrogen receptor (Homo sapiens) (P03372 whole entry, looked up, the tested form may be a part): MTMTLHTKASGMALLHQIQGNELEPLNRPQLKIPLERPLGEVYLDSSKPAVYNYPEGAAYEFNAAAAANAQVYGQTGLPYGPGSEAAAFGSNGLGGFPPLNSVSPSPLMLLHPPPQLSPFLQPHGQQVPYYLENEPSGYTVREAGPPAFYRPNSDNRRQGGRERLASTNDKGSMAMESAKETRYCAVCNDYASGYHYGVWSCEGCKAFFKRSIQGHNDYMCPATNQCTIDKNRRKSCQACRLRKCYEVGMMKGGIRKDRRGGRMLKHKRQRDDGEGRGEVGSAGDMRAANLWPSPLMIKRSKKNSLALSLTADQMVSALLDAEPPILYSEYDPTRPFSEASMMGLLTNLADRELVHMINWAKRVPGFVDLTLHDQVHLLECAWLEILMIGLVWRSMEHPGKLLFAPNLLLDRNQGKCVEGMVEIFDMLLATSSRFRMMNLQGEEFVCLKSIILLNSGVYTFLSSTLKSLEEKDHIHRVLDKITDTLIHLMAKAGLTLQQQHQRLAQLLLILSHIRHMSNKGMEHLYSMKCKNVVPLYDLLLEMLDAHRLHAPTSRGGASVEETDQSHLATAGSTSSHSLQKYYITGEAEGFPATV
compound,measurement,setting,value
CC(=O)OCc1ccc2c(c1)OCO2,outcome,[1],inactive
same,AC50,[2],26.9 µM (active)
same,outcome,[3],inactive
same,outcome,[4],inactive
same,outcome,[5],inactive
same,outcome,[6],inactive
same,outcome,[7],inactive
same,outcome,[8],inactive
same,outcome,[9],inactive
same,outcome,[10],inactive
same,outcome,[11],inactive
same,outcome,[12],inactive
NCCOCCO,outcome,[1],inactive
same,outcome,[2],inactive
same,outcome,[3],inactive
same,outcome,[4],inactive
same,outcome,[5],inactive
same,outcome,[6],inactive
same,outcome,[13],inactive
same,outcome,[8],inactive
same,outcome,[9],inactive
same,outcome,[14],inactive
same,outcome,[15],inactive
same,outcome,[16],inactive
same,outcome,[11],inactive
same,outcome,[17],inactive
same,outcome,[18],inactive
Sc1nc(S)nc(S)n1,outcome,[1],inactive
same,outcome,[2],inactive
same,outcome,[3],inactive
same,outcome,[5],inactive
same,outcome,[6],inactive
same,outcome,[13],inactive
same,outcome,[8],inactive
same,outcome,[9],inactive
same,outcome,[14],inactive
same,outcome,[19],inactive
same,outcome,[11],inactive
same,outcome,[12],inactive
CCCCCCOC(=O)CCCCC,outcome,[1],inactive
same,outcome,[2],inactive
same,outcome,[3],inactive
same,outcome,[5],inactive
same,outcome,[6],inactive
same,outcome,[7],inactive
same,outcome,[13],inactive
same,outcome,[8],inactive
same,outcome,[9],inactive
same,outcome,[14],inactive
same,outcome,[11],inactive
same,outcome,[17],inactive
same,outcome,[12],inactive
CCCc1ccccc1O,outcome,[1],inactive
same,AC50,[2],56 µM (active)
same,outcome,[3],inactive
same,outcome,[5],inactive
same,outcome,[6],inactive
same,outcome,[13],inactive
same,outcome,[8],inactive
same,outcome,[9],inactive
same,outcome,[19],inactive
same,outcome,[10],inactive
same,outcome,[12],inactive
OC[C@H]1O[C@H](O[C@]2(CCl)O[C@H](CCl)[C@@H](O)[C@@H]2O)[C@H](O)[C@@H](O)[C@H]1Cl,outcome,[1],inactive
same,outcome,[2],inactive
same,outcome,[3],inactive
same,outcome,[4],inactive
same,outcome,[5],inactive
same,outcome,[6],inactive
same,outcome,[7],inactive
same,outcome,[8],inactive
same,outcome,[9],inactive
same,outcome,[14],inactive
same,outcome,[19],inactive
same,outcome,[11],inactive
same,outcome,[17],inactive
same,outcome,[12],inactive
C=O,outcome,[1],inactive
same,AC50,[2],27.7 µM (active)
same,outcome,[4],inactive
same,outcome,[5],inactive
same,outcome,[6],inactive
same,outcome,[7],inactive
same,outcome,[13],inactive
same,outcome,[8],inactive
same,outcome,[9],inactive
same,outcome,[14],inactive
same,outcome,[10],inactive
same,outcome,[11],inactive
same,outcome,[17],inactive
same,outcome,[12],inactive
same,outcome,[18],inactive
CCN(CC)CCOC(=O)c1ccc(N)cc1,outcome,[1],inactive
same,AC50,[2],45.9 µM (active)
same,outcome,[3],inactive
same,outcome,[4],inactive
same,outcome,[5],inactive
same,outcome,[6],inactive
same,outcome,[13],inactive
same,outcome,[8],inactive
same,outcome,[9],inactive
same,outcome,[16],inactive
same,outcome,[11],inactive
same,outcome,[17],inactive
same,outcome,[12],inactive
same,outcome,[18],inactive
C=C(C)C(=O)Nc1ccc(Cl)c(Cl)c1,outcome,[1],inactive
same,AC50,[2],10.2 µM (active)
same,AC50,[3],27.2 µM (active)
same,outcome,[4],inactive
same,outcome,[6],inactive
same,outcome,[7],inactive
same,outcome,[13],inactive
same,outcome,[8],inactive
same,outcome,[9],inactive
same,outcome,[14],inactive
same,AC50,[19],20.6 µM (active)
same,outcome,[10],inactive
same,outcome,[15],inactive
same,outcome,[11],inactive
same,outcome,[17],inactive
same,outcome,[12],inactive
COc1c(Cl)c(Cl)c(Cl)c(Cl)c1Cl,outcome,[1],inactive
same,AC50,[2],26.2 µM (active)
same,outcome,[3],inactive
same,outcome,[4],inactive
same,outcome,[5],inactive
same,outcome,[7],inactive
same,outcome,[13],inactive
same,outcome,[8],inactive
same,outcome,[9],inactive
same,outcome,[14],inactive
same,outcome,[10],inactive
same,outcome,[11],inactive
CCCCCC(=O)OCCc1ccccc1,outcome,[1],inactive
same,outcome,[2],inactive
same,outcome,[3],inactive
same,outcome,[4],inactive
same,outcome,[5],inactive
same,outcome,[7],inactive
same,outcome,[13],inactive
same,outcome,[8],inactive
same,outcome,[9],inactive
same,outcome,[14],inactive
same,outcome,[19],inactive
same,outcome,[10],inactive
same,outcome,[15],inactive
same,outcome,[16],inactive
same,outcome,[11],inactive
